Assay results published in PubChem BioAssay (NCI).
Where “and” joins values, the source holds several entries; their conditions need not be identical. Equal values may be shown once. About 79,000 compounds went through this panel and 15% of them were active in at least one assay; those are over-represented in the sample as a whole. Calls of active or inactive are those of the source. No stated cut-off is given here; in the data, active means growth inhibition above about 70%; inactive means the rest. Where a SMILES comes first, the peptide text is derived from it. The star is where a group is joined. Boc = CC(C)(C)OC(=O)*; OBn = c1ccc(CO*)cc1

Assay: NCI Yeast Anticancer Drug Screen. Data for the cln2 rad14 strain (AID 165);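 further: 0% = growth equal to vehicle treated cultures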
Details: S. cerevisiae cln2 rad14 strain, hits give high values; at 50.0 µM unless noted
Outline: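 Growth of compound-exposed yeast (cln2 rad14 genotype) measured and expressed as inhibition relative to vehicle.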

Compound	growth inhibition
CCCCOC(=O)c1cccc(C)c1	-38.1% (inactive)
CCSC(SCC)=C1C(=O)N(c2ccccc2)N=C1C	16.2% (inactive)
O=C1OC(c2ccccc2)=N/C1=C/C=C/c1ccco1	-9.75% (inactive)
Nc1nc(N)c2ncn(Cc3ccccc3)c2n1	-14.1% (inactive)
Nc1ncnc(N)c1NC(=O)c1ccc2ccccc2c1	-1.85% (inactive)
COc1ccc(C2=C(Cl)c3cc(OC)c(OC)cc3C2Cl)cc1 (centres undefined)	11.8% (inactive)
O=C(c1ccccc1)C1CC1C(=O)c1ccccc1 (centres undefined)	-61.5% (inactive)
CCOc1ccc(N2C(=O)/C(=C/c3ccc(N(CCC#N)CCC#N)cc3)N=C2c2cc([N+](=O)[O-])ccc2Cl)cc1	17.8% (inactive)
N#CCc1cccc(Cl)c1Cl (tested in a mixture with another compound)	-22.4% (inactive)
Nc1c(I)cc(I)c(C(=O)O)c1I	-14.8% (inactive)
CC(C)(C)[Si](C)(C)OCC1OC(n2cnc3c(=O)[nH]cnc32)CC1O (centres undefined)	8% (inactive)
CCCCCCCCCCCCCCCCCn1nnnc1N	-9.95% (inactive)
CCC1(CC)C(=O)NN(C(=O)c2ccc(Cl)cc2)C1=O	7.15% (inactive)
CCOC(=O)CSC#N	7.4% (inactive)
O=C(O)c1ccc(C(=O)NCCCN(CCCCN(CCCNC(=O)c2ccc(C(=O)O)c(O)c2O)C(=O)c2ccc(C(=O)O)c(O)c2O)C(=O)c2ccc(C(=O)O)c(O)c2O)c(O)c1O	-31.3% (inactive)
CCCCCCCCCCCC[N+](C)([O-])CCCCCC[N+](C)([O-])CCCCCCCCCCCC (centres undefined)	96.5% (active)
CCOC(=O)c1[nH]c(-c2[nH]c(-c3[nH]c(-c4[nH]c(C(=O)OCC)c(C)c4C(=O)OCC)c(C(=O)OCC)c3C)c(C)c2C(=O)OCC)c(C(=O)OCC)c1C	6.85% (inactive)
O=c1cnn2c(n1)OC1C(O)C(CO)OC12 (centres undefined)	-21.7% (inactive)
N#Cc1c(-c2ccccc2Cl)c(-c2ccccc2Cl)nn(CCO)c1=O	9.35% (inactive)
O=C(O)c1ccccc1SCCO	47.8% (inactive)
Cc1ccc(S(=O)(=O)N/N=C/c2ccoc2)cc1	-3.9% (inactive)
COc1ccc(NC(=O)CC/C(CC(=O)c2ccco2)=N/NC(=O)C(N)=O)cc1	-7.15% (inactive)
Cc1ncc(CN=Cc2ccc(Cl)cc2)c(N)n1	-12% (inactive)
CCSCCC#N	0.3% (inactive)

Assay: NCI Yeast Anticancer Drug Screen. Data for the bub3 strain (AID 167)
Details: S. cerevisiae bub3 mutant strain, hits give high values; at 50.0 µM unless noted
Outline: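 Part of a panel of yeast mutants defective in DNA damage repair or cell cycle regulation. Each strain is grown with compound, and inhibition is calculated relative to solvent-treated cultures.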

Compound	growth inhibition
Cn1c2c(c3ccccc31)CCN(CCCCN1CCN(c3ccccc3)CC1)C2=O	-11.2% (inactive)
Cc1ccc(S(=O)(=O)C2OC(CO)C(O)C(O)C2O)cc1 (centres undefined)	14.9% (inactive)
CC(C)CC(NC(=O)C(Cc1ccccc1)NC(=O)C(Cc1ccccc1)NC(=O)OC(C)(C)C)C(=O)OCc1ccccc1 (stereo not drawn) (Boc-Phe-Phe-Leu-OBn; configuration not given here)	0.95% (inactive)
CC1CC(C)OC(C(Br)CBr)O1 (centres undefined)	-13.9% (inactive)
CCN(CC)CC(=O)Nc1ccc2c(c1)C(=O)c1ccc(NC(=O)CN(CC)CC)cc1C2=O	-1.2% (inactive)
CN(C)Cc1ccccc1CC1(O)CCCC1	0.3% (inactive)
Cc1cccc(C)c1I	-46.5% (inactive)
CCOCNC(=O)NCC(F)(F)C(F)(F)C(F)(F)C(F)(F)C(F)(F)C(F)(F)C(F)(F)F	-1.65% (inactive)
O=C1OC(c2ccccc2)=N/C1=C\c1ccccc1	3.9% (inactive) and -15.2% (inactive)
CS(C)=NC(=Nc1ccccc1)c1ccccc1	9.7% (inactive)
CCOC(=O)/C(=C\c1ccccc1)c1ccccc1	27.1% (inactive)
CCN(CC)C(=O)c1cc(OC)c(C(=O)N(CC)CC)cc1OC	-9.4% (inactive)
Cc1cc2nncn2c2ccccc12	1.2% (inactive)
CC1=NN(C(=O)Cc2ccccc2)C(=O)/C1=C\c1ccc(O)cc1	-13.2% (inactive)
c1ccc(NN=Nc2ncnc3nc[nH]c23)cc1	7.7% (inactive)
O=C(/C=C/c1ccc(OCc2ccccc2)cc1)c1cccc([N+](=O)[O-])c1	-0.05% (inactive)
CCCCOC(=O)c1cccc(C)c1	2.6% (inactive)
CCSC(SCC)=C1C(=O)N(c2ccccc2)N=C1C	8.6% (inactive)
O=C1OC(c2ccccc2)=N/C1=C/C=C/c1ccco1	-1.6% (inactive)
Nc1nc(N)c2ncn(Cc3ccccc3)c2n1	-16.1% (inactive)

Compound	growth inhibition
Nc1ncnc(N)c1NC(=O)c1ccc2ccccc2c1	-20.4% (inactive)
COc1ccc(C2=C(Cl)c3cc(OC)c(OC)cc3C2Cl)cc1 (centres undefined)	-0.45% (inactive)
O=C(c1ccccc1)C1CC1C(=O)c1ccccc1 (centres undefined)	38.3% (inactive)
CCOc1ccc(N2C(=O)/C(=C/c3ccc(N(CCC#N)CCC#N)cc3)N=C2c2cc([N+](=O)[O-])ccc2Cl)cc1	9.3% (inactive)
N#CCc1cccc(Cl)c1Cl (tested in a mixture with another compound)	14.4% (inactive)
Nc1c(I)cc(I)c(C(=O)O)c1I	-25.4% (inactive)
CC(C)(C)[Si](C)(C)OCC1OC(n2cnc3c(=O)[nH]cnc32)CC1O (centres undefined)	44% (inactive)
CCCCCCCCCCCCCCCCCn1nnnc1N	-12.3% (inactive)
CCC1(CC)C(=O)NN(C(=O)c2ccc(Cl)cc2)C1=O	-5.6% (inactive)
CCOC(=O)CSC#N	21.2% (inactive)
O=C(O)c1ccc(C(=O)NCCCN(CCCCN(CCCNC(=O)c2ccc(C(=O)O)c(O)c2O)C(=O)c2ccc(C(=O)O)c(O)c2O)C(=O)c2ccc(C(=O)O)c(O)c2O)c(O)c1O	0.35% (inactive)
CCCCCCCCCCCC[N+](C)([O-])CCCCCC[N+](C)([O-])CCCCCCCCCCCC (centres undefined)	96.5% (active)
CCOC(=O)c1[nH]c(-c2[nH]c(-c3[nH]c(-c4[nH]c(C(=O)OCC)c(C)c4C(=O)OCC)c(C(=O)OCC)c3C)c(C)c2C(=O)OCC)c(C(=O)OCC)c1C	-14.1% (inactive)
O=c1cnn2c(n1)OC1C(O)C(CO)OC12 (centres undefined)	-11.7% (inactive)
N#Cc1c(-c2ccccc2Cl)c(-c2ccccc2Cl)nn(CCO)c1=O	10.2% (inactive)
O=C(O)c1ccccc1SCCO	-22.4% (inactive)
Cc1ccc(S(=O)(=O)N/N=C/c2ccoc2)cc1	4.45% (inactive)
COc1ccc(NC(=O)CC/C(CC(=O)c2ccco2)=N/NC(=O)C(N)=O)cc1	-14.1% (inactive)
Cc1ncc(CN=Cc2ccc(Cl)cc2)c(N)n1	8.9% (inactive)
CCSCCC#N	8.1% (inactive)
